PubChem BioAssay AID1159580 (chemical genetic matrix, 2015)
Values joined by “and” are separate entries in the source; they are usually repeats but may differ in a detail not shown here. Identical values can stand only once. The whole screen tested about 5,500 compounds, of which about 2,000 (36%) were called active. Inconclusive results (about 18%) are left out. Cut-off read from the data, not from the text of the source: active = normalized growth mostly below about 0.91 (no sharp cut-off); inconclusive = no clear call, values can overlap the other calls; inactive = mostly above about 0.92. The list shows a part of the results.

Assay: chemical genetic growth profiling, strain panel (AID 1159580);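 note: tested at 20 µM; growth read once vehicle control cultures reached saturation at 30 °C; 1 = growth at the plate median or of vehicle wells; lower values mean less growth of the strain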
Conditions: S. cerevisiae deletion strains, growth OD

Measured: normalized growth

CCC(CCC(C)[C@H]1CCC2C3CC=C4C[C@@H](O)CC[C@]4(C)C3CC[C@@]21C)C(C)C (stereo partly drawn)
inactive: locus YAL013W, strain DEP1, active compounds read low 0.998 | locus YAL021C, strain ccr4, active compounds read low 1.01 | locus YAL026C, strain drs2, active compounds read low 1.01 | locus YAL030W, strain snc1, active compounds read low 1.01 | locus YBL061C, strain skt5, active compounds read low 1.02 | locus YBR009C, strain hhf1, active compounds read low 1.02 | locus YBR021W, strain FUR4, active compounds read low 1.02 | locus YBR023C, strain chs3, active compounds read low 1.01 | locus YBR171W, strain sec66, active compounds read low 1.04 | locus YBR229C, strain ROT2, active compounds read low 0.988 | locus YBR231C, strain swc5, active compounds read low 1.01 | locus YBR279W, strain paf1, active compounds read low 1.01 | locus YCL011C, strain gbp2, active compounds read low 1.02 | locus YCL016C, strain dcc1, active compounds read low 1.02 | locus YCL029C, strain bik1, active compounds read low 0.999 | locus YCL061C, strain MRC1, active compounds read low 1.02 | locus YCL069W, strain vba3, active compounds read low 1.02 | locus YCR088W, strain abp1, active compounds read low 1.02 | locus YDL005C, strain med2, active compounds read low 1.02 | locus YDL035C, strain GPR1, active compounds read low 1.05 | locus YDL040C, strain nat1, active compounds read low 1.02 | locus YDL074C, strain BRE1, active compounds read low 1.05 | locus YDL101C, strain DUN1, active compounds read low 0.973 | locus YDL134C, strain PPH21, active compounds read low 0.97 | locus YDL185W, strain tfp1, active compounds read low 0.976 | locus YDL192W, strain arf1, active compounds read low 1.02 | locus YDR001C, strain nth1, active compounds read low 1.01 | locus YDR069C, strain doa4, active compounds read low 1.03 | locus YDR101C, strain arx1, active compounds read low 1.03 | locus YDR137W, strain rgp1, active compounds read low 1.01 | locus YDR150W, strain NUM1, active compounds read low 0.997 | locus YDR159W, strain sac3, active compounds read low 1.04 | locus YDR162C, strain NBP2, active compounds read low 0.994 | locus YDR195W, strain ref2 1.03 | locus YDR297W, strain sur2, active compounds read low 1.03 | locus YDR318W, strain mcm21, active compounds read low 0.986 | locus YDR334W, strain swr1, active compounds read low 1.03 | locus YDR335W, strain msn5, active compounds read low 1.01 | locus YDR388W, active compounds read low 0.975 | locus YDR392W, strain spt3, active compounds read low 1.02 | locus YDR502C, strain sam2, active compounds read low 0.973 | locus YEL003W, strain gim4, active compounds read low 1.01 | locus YEL037C, strain rad23, active compounds read low 1.02 | locus YEL061C, strain CIN8 (second series), active compounds read low 1.02 | locus YER015W, strain faa2, active compounds read low 1.01 | locus YER016W, strain bim1, active compounds read low 1.02 | locus YER110C, active compounds read low 0.979 | locus YER111C, strain swi4, active compounds read low 1.02 | locus YER155C, strain BEM2 (second series), active compounds read low 1.04 | locus YER155C, strain BEM2, active compounds read low 0.982 | locus YER167W, strain BCK2, active compounds read low 1.01 | locus YFR010W, strain ubp6, active compounds read low 1.02 | locus YGL078C, strain dbp3, active compounds read low 0.983 | locus YGL086W, strain mad1, active compounds read low 0.989 | locus YGL167C, strain pmr1, active compounds read low 1.03 | locus YGL173C, strain kem1, active compounds read low 1.02 | locus YGL227W, strain vid30, active compounds read low 1.02 | locus YGL240W, strain doc1, active compounds read low 1.03 | locus YGL248W, strain PDE1, active compounds read low 0.978 | locus YGL253W, strain hxk2, active compounds read low 1.02 | locus YGR135W, strain pre9, active compounds read low 0.958 | locus YGR252W, strain gcn5, active compounds read low 0.929 | locus YHR013C, strain ard1, active compounds read low 1.04 | locus YHR027C, strain rpn1, active compounds read low 1.01 | locus YHR030C, strain SLT2, active compounds read low 0.996 | locus YHR079C, strain IRE1 (second series), active compounds read low 0.987 | locus YHR079C, strain IRE1, active compounds read low 0.984 | locus YHR094C, strain hxt1, active compounds read low 0.984 | locus YHR129C, strain ARP1, active compounds read low 0.994 | locus YHR142W, strain chs7, active compounds read low 1.02 | locus YHR200W, strain rpn10, active compounds read low 0.961 | locus YIL066C, strain RNR3, active compounds read low 1.01 | locus YIL073C, strain SPO22, active compounds read low 1.02 | locus YIL125W, strain kgd1, active compounds read low 0.993 | locus YIR030C, strain dcg1, active compounds read low 0.986 | locus YJL092W, strain hpr5, active compounds read low 1.02 | locus YJL095W, strain BCK1 (second series), active compounds read low 1.01 | locus YJL095W, strain BCK1, active compounds read low 0.972 and 0.979 | locus YJL115W, strain asf1, active compounds read low 1 | locus YJL129C, strain trk1, active compounds read low 1.03 | locus YJL134W, strain LCB3, active compounds read low 0.991 | locus YJL154C, strain vps35, active compounds read low 1.02 | locus YJL164C, strain tpk1, active compounds read low 1.01 | locus YJL166W, strain qcr8, active compounds read low 1.02 | locus YJL168C, strain set2, active compounds read low 0.988 | locus YJL187C, strain SWE1 (second series), active compounds read low 0.977 | locus YJL187C, strain SWE1, active compounds read low 1.01 | locus YJR043C, strain POL32, active compounds read low 1.06 | locus YJR066W, strain TOR1, active compounds read low 0.915 | locus YKL009W, strain mrt4, active compounds read low 1.01 | locus YKL068W, active compounds read low 0.981 | locus YKL085W, strain MDH1 (second series), active compounds read low 0.998 | locus YKL085W, strain MDH1, active compounds read low 0.998 | locus YKL160W, strain elf1, active compounds read low 1.01 | locus YKR001C, strain vps1, active compounds read low 1 | locus YKR026C, strain gcn3, active compounds read low 1.02 | locus YKR091W, strain srl3, active compounds read low 1.01 | locus YLL001W, strain dnm1, active compounds read low 1.01 | locus YLL026W, active compounds read low 1.02 | locus YLL041C, strain sdh2, active compounds read low 1.01 | locus YLR027C, strain aat2, active compounds read low 1.02 | locus YLR039C, strain RIC1, active compounds read low 1.04 | locus YLR058C, strain SHM2, active compounds read low 0.998 | locus YLR102C, strain apc9, active compounds read low 0.976 | locus YLR113W, strain HOG1, active compounds read low 0.97 | locus YLR221C, strain rsa3, active compounds read low 1.01 | locus YLR258W, strain gsy2, active compounds read low 1 | locus YLR262C, strain YPT6 (second series), active compounds read low 1.03 | locus YLR262C, strain YPT6, active compounds read low 1.05 | locus YLR268W, strain sec22, active compounds read low 1.01 | locus YLR320W, strain mms22, active compounds read low 1.03 | locus YLR342W, strain FKS1 (second series), active compounds read low 1.08 | locus YLR342W, strain FKS1, active compounds read low 1.03 | locus YLR357W, strain rsc2, active compounds read low 1 | locus YLR370C, strain arc18, active compounds read low 1.01 | locus YLR371W, strain rom2, active compounds read low 1 | locus YLR384C, strain iki3, active compounds read low 1.02 | locus YLR418C, strain cdc73, active compounds read low 0.964 | locus YML016C, strain PPZ1, active compounds read low 1 | locus YML032C, strain rad52, active compounds read low 1.01 | locus YML120C, strain ndi1, active compounds read low 1.01 | locus YML124C, strain tub3, active compounds read low 0.986 | locus YMR058W, strain fet3, active compounds read low 1.02 | locus YMR078C, strain ctf18, active compounds read low 0.971 | locus YMR125W, strain sto1, active compounds read low 1.01 | locus YMR129W, active compounds read low 1.01 | locus YMR205C, strain PFK2, active compounds read low 1.03 | locus YMR223W, strain ubp8, active compounds read low 0.987 | locus YMR231W, strain pep5, active compounds read low 0.997 | locus YMR307W, strain GAS1, active compounds read low 0.996 | locus YNL067W, strain RPL9B, active compounds read low 0.988 | locus YNL071W, strain lat1, active compounds read low 1.01 | locus YNL128W, strain TEP1, active compounds read low 1.01 | locus YNL153C, strain GIM3, active compounds read low 0.986 | locus YNL183C, strain NPR1, active compounds read low 0.905 | locus YNL209W, strain ssb2, active compounds read low 1.01 | locus YNL233W, strain BNI4, active compounds read low 0.968 | locus YNL248C, strain rpa49, active compounds read low 1.01 | locus YNL250W, strain rad50, active compounds read low 0.961 | locus YNL271C, strain bni1, active compounds read low 0.974 | locus YNL298W, strain CLA4, active compounds read low 0.993 | locus YNL307C, strain MCK1, active compounds read low 0.978 | locus YNL322C, strain KRE1 (second series), active compounds read low 1.01 | locus YNR049C, strain mso1, active compounds read low 1.01 | locus YNR052C, strain pop2, active compounds read low 0.973 | locus YOL006C, strain TOP1, active compounds read low 1.1 | locus YOL012C, strain htz1 0.713 | locus YOL147C, strain pex11, active compounds read low 0.989 | locus YOR001W, strain rrp6, active compounds read low 1.03 | locus YOR061W, strain CKA2, active compounds read low 1.02 | locus YOR069W, strain VPS5, active compounds read low 0.99 | locus YOR070C, strain gyp1, active compounds read low 1.05 | locus YOR080W, strain dia2, active compounds read low 1.02 | locus YOR083W, strain WHI5, active compounds read low 1.02 | locus YOR106W, strain vam3, active compounds read low 1.02 | locus YOR136W, strain idh2, active compounds read low 0.971 | locus YOR144C, strain elg1, active compounds read low 0.988 | locus YOR184W, strain ser1, active compounds read low 1.05 | locus YOR231W, strain MKK1, active compounds read low 0.991 | locus YOR265W, strain rbl2, active compounds read low 1.02 | locus YOR270C, strain vph1, active compounds read low 1.03 | locus YOR290C, strain snf2, active compounds read low 1.02 | locus YOR316C, strain cot1, active compounds read low 0.978 | locus YPL051W, strain arl3, active compounds read low 1.04 | locus YPL078C, strain atp4, active compounds read low 1.01 | locus YPL106C, strain sse1, active compounds read low 1.01 | locus YPL240C, strain hsp82, active compounds read low 1.01 | locus YPL256C, strain CLN2, active compounds read low 0.989 | locus YPR119W, strain clb2, active compounds read low 0.97 | locus YPR141C, strain kar3, active compounds read low 0.972 | locus YPR163C, strain tif3, active compounds read low 0.979 | locus YPR167C, strain met16, active compounds read low 0.97 | strain wtn01, active compounds read low 1.01
